Here are results for eight compounds from PubChem BioAssay (NCATS).

Assay [1] has as its target Phospholipid hydroperoxide glutathione peroxidase GPX4 (Homo sapiens) (UniProt P36969). Kind of assay: Primary qHTS Assay for Inhibitors of Recombinant Selenoprotein Glutathione Peroxidase 4 (GPX4) (AID 1845192). Further: nearly all actives have a fitted effect of over 65% in size. Further: potency means the concentration at half of the fitted maximal effect. A digest of the protocol:
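GR-coupled readout: 100 nM GR, 1 mM GSH, 0.5 mM NADPH; NADPH fluorescence (ex 340/em 450 nm) read at t=0 and after 15 min RT. GPX4 200 nM, preincubated 30 min with compound; substrate 0.5 mM CHP.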

The target of assay [2] is Luciferin 4-monooxygenase (Photinus pyralis) (UniProt P08659). The assay can be described thus: Primary firefly luciferase (FLuc) qHTS assay for identification of artifact compounds. (AID 1845220). Further: nearly all actives have a fitted effect of over 60% in size. In a few lines: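 Reaction readout was CCD-imaged luminescence, taken 5 min after adding 10 nM purified firefly enzyme to compound-treated wells holding 10 uM luciferin and ATP in pH 7.6 buffer.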
On the technique in general: In qHTS, concentration-response curves come from the screen itself.

Assay [3] relates to Nanoluciferase (engineered Oplophorus gracilirostris luciferase). The assay can be described thus: Primary Nanoluciferase (NLuc) qHTS assay for identification of artifact compounds. (AID 1845222).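 Further: NLuc secreted into diluted conditioned medium of S16 cells; series mostly up to about 54 µM.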 In a few lines: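 Concentration-response data were obtained by luminescence after 5 min with Nano-Glo substrate at 1:100. The enzyme was diluted S16 NLuc-expressing cell medium, preincubated with compound for 15 min at RT. Curves were fitted with a 4-parameter Hill model.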

The nature of assay [4]: Primary redox qHTS assay for identification of artifact compounds. (AID 1845223). A digest of the protocol:
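Amplex Red (25 uM) and HRP (250 mU/mL) in HBSS, with compounds for 15 min, then 250 uM DTT for 30 min, room temperature, dark. Fluorescence 525/598 nm read; normalized to DMSO and 10 uM DA3003; Hill fit.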

Assay [5] can be described thus: Quantitative High-Throughput drug screen in 47 multiple myeloma cell lines against the NCATS MIPE library collection: FR4_PLB cell viability assay (AID 1918924; further: nearly all actives have a fitted effect of over 35% in size; further: potency means the concentration at half of the fitted maximal effect). In a few lines:
(§1)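 Viability readout: CellTiter-Glo luminescence following 5 min room-temperature incubation with reagent. Prior exposure: 48 h, 37C, humidified 5% CO2, 500 cells per well.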

The nature of assay [6]: Quantitative High-Throughput drug screen in 47 multiple myeloma cell lines against the NCATS MIPE library collection: EJM_DSMZ cell viability assay (AID 1918926; further: nearly all actives have a fitted effect of over 30% in size; further: potency means the concentration at half of the fitted maximal effect). A digest of the protocol: (§2)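 Inhibition of cell viability is measured here. Each line was plated at 500 cells per well, treated with MIPE 4.0 drugs, kept 48 hours at 37C, then assayed for ATP content by CellTiter-Glo luminescence.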

A short description of assay [7]: Quantitative High-Throughput drug screen in 47 multiple myeloma cell lines against the NCATS MIPE library collection: AMO1_DSMZ cell viability assay (AID 1918927; further: nearly all actives have a fitted effect of over 30% in size; further: potency means the concentration at half of the fitted maximal effect). In a few lines: as §2
Assay [8] in a line: Quantitative High-Throughput drug screen in 47 multiple myeloma cell lines against the NCATS MIPE library collection: JIM1_ECACC cell viability assay (AID 1918964). In a few lines: as §2
Assay [9] can be described thus: Quantitative High-Throughput drug screen in 47 multiple myeloma cell lines against the NCATS MIPE library collection: INA6_PLB cell viability assay (AID 1918965; further: nearly all actives have a fitted effect of over 55% in size; further: potency means the concentration at half of the fitted maximal effect). In a few lines:
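Approved and investigational drugs from MIPE 4.0 were added by pin tool to 500 cells per well. After 48 hours at 37C, ATP-based CellTiter-Glo luminescence indicated remaining viability.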

Assay [10] can be described thus: Quantitative High-Throughput drug screen in 47 multiple myeloma cell lines against the NCATS MIPE library collection: JJN3_DSMZ cell viability assay (AID 1918966; further: nearly all actives have a fitted effect of over 50% in size; further: potency means the concentration at half of the fitted maximal effect). A digest of the protocol:
as §2

The nature of assay [11]: Quantitative High-Throughput drug screen in 47 multiple myeloma cell lines against the NCATS MIPE library collection: H1112_PLB cell viability assay (AID 1918967; further: nearly all actives have a fitted effect of over 30% in size). A digest of the protocol:
as §2

Assay [12] in a line: Quantitative High-Throughput drug screen in 47 multiple myeloma cell lines against the NCATS MIPE library collection: Delta47_JCRB cell viability assay (AID 1918925; further: nearly all actives have a fitted effect of over 45% in size; further: potency means the concentration at half of the fitted maximal effect). In a few lines:
as §2

A short description of assay [13]: Quantitative High-Throughput drug screen in 47 multiple myeloma cell lines against the NCATS MIPE library collection: ARD_JJKsccE7 cell viability assay (AID 1918929; further: potency means the concentration at half of the fitted maximal effect). In a few lines:
as §2

Assay [14] in a line: Quantitative High-Throughput drug screen in 47 multiple myeloma cell lines against the NCATS MIPE library collection: Karpas620_DSMZ cell viability assay (AID 1918959). Further: nearly all actives have a fitted effect of over 30% in size. In a few lines: as §1
Assay [15] can be described thus: Quantitative High-Throughput drug screen in 47 multiple myeloma cell lines against the NCATS MIPE library collection: KMM1_JCRB cell viability assay (AID 1918960). Further: nearly all actives have a fitted effect of over 30% in size. Further: potency means the concentration at half of the fitted maximal effect. A digest of the protocol: (§3)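 Myeloma cells at 500 per well in 1536-well format treated with MIPE 4.0 library by pin transfer for 48 h at 37C, 5% CO2. Viability from ATP luminescence (CellTiter-Glo), normalized to DMSO (100%) and media-only (0%) wells.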

Assay [16] in a line: Quantitative High-Throughput drug screen in 47 multiple myeloma cell lines against the NCATS MIPE library collection: KHM11_PLB cell viability assay (AID 1918962). Further: nearly all actives have a fitted effect of over 35% in size. A digest of the protocol:
as §1

Assay [17] is described as follows: Quantitative High-Throughput drug screen in 47 multiple myeloma cell lines against the NCATS MIPE library collection: JIM3_ECACC cell viability assay (AID 1918963; further: nearly all actives have a fitted effect of over 35% in size; further: potency means the concentration at half of the fitted maximal effect). A digest of the protocol:
as §1

The nature of assay [18]: Quantitative High-Throughput drug screen in 47 multiple myeloma cell lines against the NCATS MIPE library collection: ARP1_JJKsccF8 cell viability assay (AID 1918928; further: nearly all actives have a fitted effect of over 40% in size; further: potency means the concentration at half of the fitted maximal effect). A digest of the protocol:
as §3

Values without a mark were called inactive. Inconclusive results are not listed. Calls of active or inactive are those of the source. The call rests on the fitted dose curve; in most records, active means well fitted curve in the direction sought with a large enough effect; inconclusive means small, poorly fitted or top-dose-only effect, or another doubt; inactive means no such curve, though single readings can be large; an effect the other way counts as inactive or inconclusive.

Phospholipid hydroperoxide glutathione peroxidase GPX4 (Homo sapiens), sequence (P36969 whole entry, looked up): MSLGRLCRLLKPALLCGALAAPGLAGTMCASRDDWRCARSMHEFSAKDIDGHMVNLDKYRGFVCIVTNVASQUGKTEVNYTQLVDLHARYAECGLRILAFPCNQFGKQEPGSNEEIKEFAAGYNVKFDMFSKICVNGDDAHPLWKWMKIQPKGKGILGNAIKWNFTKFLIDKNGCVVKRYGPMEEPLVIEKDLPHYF

Consider `COc1ccc(Cn2ccc3ccc(C(=O)NO)cc32)cc1`, for which the Potency result in assay [1], in assay [2], in [3], in assay [5], in assay [8] and in assay [11] was “inactive” each time. Moreover, the outcome in assay [4] was inactive. The Potency in assay [6] is 20.9 µM (active); in assay [7], 16.6 µM (active); in assay [9], 13.2 µM (active); in assay [10] it was 11.8 µM (active).

On to `CC(NCCc1ccc(O)cc1)C(O)c1ccc(O)cc1` (stereo unspecified), for which the Potency result in assay [1], in assay [5], in assay [12], in [7], in assay [13] and in [14] was “inactive” in each case. In addition, the Potency result in [16], in assay [8], in [9], in assay [10] and in assay [11] was “inactive” each time. Also, the Potency in assay [15] was 0.132 µM (active).

Take `CC1CCN(c2cc(N3CCN(C)CC3)ccc2NC(=O)c2cc(C#N)c[nH]2)CC1`: the Potency result in assay [1], in assay [2], in assay [3], in assay [14], in assay [15] and in assay [16] was “inactive” in each case. In addition, the Potency result in [17], in assay [8] and in assay [11] was “inactive” in each case. In addition, the outcome in [4] was inactive.

Turning to `COc1cc2c(cc1Cc1cccc(Cl)c1F)c(=O)c(C(=O)O)cn2[C@H](CO)C(C)C`, the Potency in assay [1] is 11.2 µM (active); in assay [5], 20.9 µM (active); in [12] it was 20.9 µM (active); in assay [6], 20.9 µM (active); in [18] it was 16.6 µM (active); in assay [17], 20.9 µM (active). Moreover, the Potency in [9] was 13.2 µM (active); in assay [10], 16.6 µM (active).

On to `Cc1nc(C(=O)NCC(=O)O)c(O)c2ccc(Oc3ccccc3)cc12`, for which the Potency result in assay [1], in [3], in assay [12], in assay [6], in assay [18] and in assay [14] was “inactive” each time. The Potency entry in assay [17], in assay [9] and in assay [11] was “inactive” throughout. Besides, in assay [4], the result was inactive.

`COc1cc(Nc2nc3ccccc3nc2NS(=O)(=O)c2ccc(NC(=O)c3ccc(C)c(OC)c3)cc2)cc(OC)c1`: the Potency entry in assay [1], in [2] and in assay [3] was “inactive” throughout. Besides, the compound was called inactive in [4]. Moreover, the Potency in assay [17] was 13.2 µM (active); in assay [9] it was 16.6 µM (active).

With `O=C(O)C1=CC(O)C(O)[C@H](O)C1` (stereo partly specified), the Potency entry in assay [1], in [5], in assay [12], in assay [6], in [7] and in assay [13] was “inactive” in each case. Also, the Potency entry in assay [14], in assay [15], in assay [16], in assay [17] and in [11] was “inactive” throughout.

In the case of `C[C@@H]1C[C@H]2[C@@H]3CCC4=CC(=O)C=C[C@]4(C)[C@@]3(F)[C@@H](O)C[C@]2(C)[C@@]1(O)C(=O)CO`, the Potency result in assay [1], in assay [5], in assay [12], in [6], in assay [7] and in assay [14] was “inactive” throughout. The Potency entry in assay [17], in [8], in assay [9], in assay [10] and in assay [11] was “inactive” in each case. The Potency in [18] was 0.0235 µM (active); in assay [13], 0.0093 µM (active).
